Laboratory results reported in the supplement of paper PMC3545927.
The other results are listed elsewhere or left out. The true hit rate is not given.

Molecular target: furin, P09958
Assay: furin cleavage Z-score vs untreated control; higher = more cleavage, active = 3.5 or more, inactive = 1 or less, 8 variable residues between constant flanks
Procedure, shortened: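 To give the cleavage Z-score, log read counts were set against furin-free reactions, lowess-adjusted and scaled by median absolute deviation. These counts came from PCR adapter-tagged, sequenced DNA released when purified furin cut 8-mer peptides fused to a cDNA oligonucleotide and held on magnetic beads by their N-terminus. Digests were 0.01 ml, 1:10 enzyme:substrate, in 50 mM HEPES pH 7.5 with CaCl2 and NaCl, for 7.5, 15 or 30 min.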

Sequence of furin, P09958 (P09958 whole entry): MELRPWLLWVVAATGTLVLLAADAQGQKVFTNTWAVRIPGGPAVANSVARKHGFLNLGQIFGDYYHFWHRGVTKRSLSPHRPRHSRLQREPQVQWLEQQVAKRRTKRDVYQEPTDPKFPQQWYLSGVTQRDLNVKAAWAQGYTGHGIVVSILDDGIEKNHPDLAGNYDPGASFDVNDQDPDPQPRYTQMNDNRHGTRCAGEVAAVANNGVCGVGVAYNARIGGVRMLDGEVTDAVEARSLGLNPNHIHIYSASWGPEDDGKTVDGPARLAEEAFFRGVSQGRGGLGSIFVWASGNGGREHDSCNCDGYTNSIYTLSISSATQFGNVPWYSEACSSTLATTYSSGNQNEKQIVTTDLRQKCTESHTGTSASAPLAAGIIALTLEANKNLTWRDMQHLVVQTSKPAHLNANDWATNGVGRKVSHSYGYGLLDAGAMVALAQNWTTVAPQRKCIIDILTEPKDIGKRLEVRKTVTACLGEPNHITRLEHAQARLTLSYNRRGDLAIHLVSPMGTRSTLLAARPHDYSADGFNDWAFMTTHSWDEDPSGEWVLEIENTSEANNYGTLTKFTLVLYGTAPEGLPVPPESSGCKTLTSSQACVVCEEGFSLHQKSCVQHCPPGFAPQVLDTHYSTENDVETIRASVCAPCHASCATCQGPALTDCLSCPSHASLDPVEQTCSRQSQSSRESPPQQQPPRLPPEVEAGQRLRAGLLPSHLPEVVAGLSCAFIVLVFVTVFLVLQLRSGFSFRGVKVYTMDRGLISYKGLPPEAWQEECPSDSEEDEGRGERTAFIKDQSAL

| Sequence | furin cleavage Z-score (7.5 min) | furin cleavage Z-score (15 min) | furin cleavage Z-score (30 min) |
| --- | --- | --- | --- |
| CATTPCKGSWAGNASASA [HC71] | 1.27 | 0.748 (inactive) | 0.0767 (inactive) |
| CAMEECSQHNAGNASASA [HC1781] | 1.41 | 1.49 | 0.115 (inactive) |
| CATTPCSGGWAGNASASA [HC1916] | -1.1 (inactive) | -1.09 (inactive) | -1.17 (inactive) |
| CAMPKKTRRSAGNASASA [FS-1140] | 9.94 (active) | 11.9 (active) | 9.14 (active) |
| CARLASCRPLAGNASASA [HC388] | -0.427 (inactive) | -1.06 (inactive) | -2.04 (inactive) |
| CARLCRKRRCAGNASASA [FS-1478] | 5.9 (active) | 6.48 (active) | 7.28 (active) |
| CAGITGDNTTAGNASASA [HC1340] | 0.448 (inactive) | -1.88 (inactive) | -0.26 (inactive) |
| CARIKRGNTTAGNASASA [FS-2952] | 4.9 (active) | 5.56 (active) | 4.43 (active) |
| CARAGRSKGTAGNASASA [FU10] | 1.67 | 1.52 | 0.0134 (inactive) |
| CAWISSECTTAGNASASA [HC1142] | -0.663 (inactive) | -0.247 (inactive) | 0.84 (inactive) |
| CARAGRSAPLAGNASASA [FS-2883] | 2.27 | 5.01 (active) | 3.82 (active) |
| CAPLKRSMSLAGNASASA [FS-2875] | 2.28 | 0.41 (inactive) | 0.484 (inactive) |
| CARAGRSGKEAGNASASA [FS-1990] | 0.457 (inactive) | 0.0281 (inactive) | -1.58 (inactive) |
| CARKKKRQSLAGNASASA [FS-2153] | 0.376 (inactive) | 0.239 (inactive) | 0.449 (inactive) |
| CARAGRSKRTAGNASASA [FS-486] | 10.8 (active) | 9.36 (active) | 7.48 (active) |
| CARAGRACEGAGNASASA [FS-2882] | 0.299 (inactive) | -0.431 (inactive) | 0.946 (inactive) |
| CARIKRRKSLAGNASASA [FS-2953] | 2.28 | 3.44 | 5 (active) |
| CALLLAVFGPAGNASASA [HC606] | -1.28 (inactive) | -0.292 (inactive) | 0.343 (inactive) |
| CAVVCCVMSYAGNASASA [HC103] | -1.06 (inactive) | -0.0414 (inactive) | -1.47 (inactive) |
| CARVWRATSSAGNASASA [FS-2110] | 1.3 | 0.783 (inactive) | 0.938 (inactive) |
| CAPRSRARKLAGNASASA [FS-842] | 0.0836 (inactive) | 1.96 | -0.483 (inactive) |
| CARIKRSAPLAGNASASA [FS-2954] | 11.4 (active) | 11.4 (active) | 10.2 (active) |
| CARKSRWAKLAGNASASA [FS-2982] | -0.417 (inactive) | 0.0632 (inactive) | 3.23 |
| CATFYGMWPLAGNASASA [HC555] | -1.22 (inactive) | -0.0659 (inactive) | 1.29 |
| CARIKRQHSSAGNASASA [FS-1898] | 4.55 (active) | 5.06 (active) | 4.01 (active) |
| CARIKRSRKLAGNASASA [FS-3156] | 7.25 (active) | 9.58 (active) | 9.07 (active) |
| CARLKRLCSSAGNASASA [FS-2990] | 0.399 (inactive) | -0.446 (inactive) | 0.202 (inactive) |
| CASTPCSAPLAGNASASA [HC2559] | -0.781 (inactive) | 0.424 (inactive) | 0.232 (inactive) |
